Source: PubChem (several laboratories)
NRP1-CendR mod: alters CendR peptide binding to human NRP-1; O14786; FAM-RPARPAR peptide binding to NRP-1, fluorescence polarization; inhibition, % at 25 µM; 360,000 tested, 0.85% active;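 active = inhibition or corrected inhibition above about 18%, plus a signal ratio from 0.5 to 1.5, limit read from the data, passing the limit was not always enough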
Target sequence (O14786 whole entry, looked up): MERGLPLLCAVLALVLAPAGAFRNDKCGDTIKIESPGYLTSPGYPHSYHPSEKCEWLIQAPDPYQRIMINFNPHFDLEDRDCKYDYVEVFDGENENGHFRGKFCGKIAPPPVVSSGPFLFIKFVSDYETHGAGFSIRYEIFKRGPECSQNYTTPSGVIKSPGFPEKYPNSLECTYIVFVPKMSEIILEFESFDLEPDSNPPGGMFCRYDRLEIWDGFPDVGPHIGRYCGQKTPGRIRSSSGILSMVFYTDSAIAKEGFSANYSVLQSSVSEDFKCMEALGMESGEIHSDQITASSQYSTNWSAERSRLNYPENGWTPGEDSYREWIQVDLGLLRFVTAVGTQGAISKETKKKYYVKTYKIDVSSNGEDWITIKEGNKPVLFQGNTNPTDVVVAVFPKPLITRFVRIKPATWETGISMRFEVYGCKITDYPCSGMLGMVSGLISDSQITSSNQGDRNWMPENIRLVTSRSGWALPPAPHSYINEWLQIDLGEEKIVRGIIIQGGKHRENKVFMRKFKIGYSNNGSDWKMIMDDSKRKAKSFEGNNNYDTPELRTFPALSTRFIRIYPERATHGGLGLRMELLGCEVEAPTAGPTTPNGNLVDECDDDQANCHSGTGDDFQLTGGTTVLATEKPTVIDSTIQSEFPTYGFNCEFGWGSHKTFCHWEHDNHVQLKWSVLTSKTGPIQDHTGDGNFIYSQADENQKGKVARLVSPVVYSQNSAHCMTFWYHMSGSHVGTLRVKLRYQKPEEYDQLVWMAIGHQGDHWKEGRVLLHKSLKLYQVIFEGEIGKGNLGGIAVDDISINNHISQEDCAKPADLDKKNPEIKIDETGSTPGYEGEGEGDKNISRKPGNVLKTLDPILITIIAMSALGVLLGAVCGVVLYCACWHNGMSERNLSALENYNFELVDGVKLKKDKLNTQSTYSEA
CRFR2-BP antag: CRF-BP/CRF-R2 complex antagonism. HEK293 CRF-R2/CRF-BP, CRF-induced calcium fluorescence. inhibition, % at 11.8 µM. 350,000 tested, 0.59% active. AID 588475;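 active = inhibition of the ligand-induced calcium signal above about 50% at the single tested concentration, limit read from the data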
NadD inh: blocks S. aureus nicotinate mononucleotide adenylyltransferase; purified NadD enzyme, colorimetric absorbance read-out; AID 602399; 360,000 tested, 0.78% active; inhibition, % at 20 µM; in the data active = inhibition above about 26%
FAS TE block: blocks the thioesterase domain of human fatty acid synthase; inhibition, % at 15 µM; recombinant FAS-TE, OMFH fluorogenic substrate, fluorescence endpoint; P49327; 360,000 tested, 0.67% active;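 active = compounds whose normalised, plate-corrected inhibition of enzyme fluorescence in the single-dose primary screen is 50% or more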;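 also: 0% = DMSO with enzyme and 100% = substrate without enzyme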
Myeloid diff MLP: myeloid differentiation induction; ER-HoxA9 myeloid progenitors, lysozyme-GFP differentiation, flow cytometry; calls only at 10 µM; 360,000 tested, 1% active; AID 624256;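 active = normalized GFP-positive differentiation at or above the plate's own cutoff, the solvent-only control mean plus 3 SD; inconclusive = no clear call, values can overlap the other calls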;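 also: cells exposed to compound for four days before flow analysis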
FAS-TE inh conf: FAS thioesterase (human) inhibition, confirmation; shares compounds with FAS TE block; recombinant FAS-TE, OMFH fluorogenic substrate, fluorescence; inhibition, % at 15 µM; 2,300 tested, 45% active;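 active = compounds inhibiting the enzyme by at least 50% at 15 µM in any one of the replicates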;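 also: 0% = enzyme with DMSO only and 100% = wells lacking enzyme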
Numbers without * were called inactive; i = inactive; ? = inconclusive; · = no result shown; + = active, no number. Hits are enriched below; roughly 3.6% of the tested compounds scored in any of these assays.

SMILES	NRP1-CendR mod	CRFR2-BP antag	NadD inh	FAS TE block	Myeloid diff MLP	FAS-TE inh conf
CCN(C[C@H]1N[C@@](Cc2ccccc2)(C(=O)OC)[C@H]2C(=O)N(C)C(=O)[C@@H]12)S(=O)(=O)c1ccc(-c2ccccc2)cc1	-2	-4	0	52*	i	33
Cc1ccc2ncnc(NCCCCCC(=O)O)c2c1	-6	-6	-4	-1	i	·
Cc1c(-n2c(-c3ccccc3)nc3ccccc3c2=O)c(=O)n(-c2ccccc2)n1C	6	20	-1	-4	i	·
CCN(C(=O)COC(=O)c1cc([N+](=O)[O-])ccc1N1CCOCC1)C1CCCCC1	-10	4	-4	86*	i	92*
C=CCN(CC=C)S(=O)(=O)c1ccc(NC(=S)NC(=O)/C=C/c2ccccc2)cc1	-17	-16	0	57*	i	10
CCn1ncc(Cl)c1C(=O)Nc1ccc2c(c1)CCC2	8	·	-4	8	i	·
COc1ccc2c(c1)OC[C@H]1[C@H]2N2C(=O)c3cc(Br)ccc3NC(=O)[C@@]2(C)[C@H]1c1ccccc1	10	8	18	86*	i	-4
CC(C(=O)NCCC1=CCCCC1)c1ccc([N+](=O)[O-])cc1 (stereo not drawn)	6	-9	-4	70*	i	69*
CC(C)(C)OC(=O)NCCc1onc(-c2cccc([N+](=O)[O-])c2)c1C(=O)O	-6	12	-2	81*	i	87*
CCc1ccc(C2(O)CC(C(F)(F)F)=NN2C(=O)Cc2ccc([N+](=O)[O-])cc2)cc1 (stereo not drawn)	-2	-28	-11	52*	i	18
Cc1cccc(C)c1N1CCN(c2nc(N(C)C)oc(=O)c2C#N)CC1	-22	22	5	56*	i	17
COC(=O)C[C@H]1CC[C@H](NS(=O)(=O)c2cn(C)cn2)[C@@H](CO)O1	-3	·	·	·	i	·
Cc1noc(C)c1C(=O)N1CCC2(CC1)Oc1ccc(F)cc1C(=O)C21CC(c2ccc(Cl)cc2)=NO1 (stereo not drawn)	20	-1	7	94*	+	22
CCn1c(COc2ccc(C)cc2)nnc1SCC(=O)C(C)(C)C	-2	17	3	-6	i	·
COc1cccc2sc3ccc(NCc4ccc5c(c4)OCO5)cc3c(=O)c12	-20	-3	6	-2	i	·
O=C(COc1ncnc2ccccc12)Nc1ccc(Cl)c([N+](=O)[O-])c1	-4	-8	3	68*	i	66*
O=[N+]([O-])c1ccc(S(=O)(=O)NN=Cc2ccc(Cl)c(Cl)c2)cc1	5	5	-1	81*	i	89*
COc1cc(OC)c(N(C)S(=O)(=O)c2cccc(C(=O)OCC(=O)N(C)C3CCCCC3)c2)cc1Cl	6	-9	1	66*	i	11
CCOc1ccccc1N1CCN(C(=S)NC(=O)C23CC4CC(CC(C4)C2)C3)CC1	-4	-46	12	51*	i	15
COc1ccc([C@@H]2[C@@H]3C(=O)N(C(C)(C)C)C(=O)[C@@H]3[C@]3(Cc4ccc(Cl)cc4)C(=O)N(c4cccc(C)c4)C(=O)N23)cc1	0	-2	0	83*	i	39
CC(=O)c1cccc(-c2ccnc3c2CC(C(=O)Nc2cccc(OC(F)(F)F)c2)O3)c1 (stereo not drawn)	-2	·	3	54*	i	57*
COc1ccc(CN(C)C(=O)C(Cc2ccccc2)NC(=O)c2ccccc2)cc1F (stereo not drawn)	12	0	-9	7	i	·
O=C1OCCN1C(=O)[C@H]1[C@H](c2ccc(F)cc2)C(c2cccc(Cl)c2)=NN1c1ccccc1	7	-4	10	59*	i	11
CCc1nc(Nc2ccccc2OC)c2oc3ccccc3c2n1	-21	24	-8	14	i	·
FCCCOc1ccc(-c2ccnc(-c3ccccc3)n2)cc1	1	3	5	54*	i	44
SMILES	NRP1-CendR mod	CRFR2-BP antag	NadD inh	FAS TE block	Myeloid diff MLP	FAS-TE inh conf
CC1CCCC(C)N1C(=O)COC(=O)Cc1c[nH]c2ccccc12 (stereo not drawn)	-4	-9	1	-7	i	·
COC(=O)[C@@]1(Cc2ccc(OC)cc2)[C@H]2c3cc(C(=O)N4CCCC4)n(CCc4c[nH]c5ccccc45)c3C[C@H]2CN1C(=O)c1ccccc1	-11	·	20	58*	i	23
CC(=O)Nc1cc2c(cc1Cl)-c1ccccc1C2O (stereo not drawn)	-11	0	0	-3	i	·
COC(=O)c1ccccc1NC(=S)NC(NC(=O)COc1ccccc1)C(Cl)(Cl)Cl (stereo not drawn)	10	29	4	71*	i	37
CCOC(=O)/C(=N\Nc1ccccc1[N+](=O)[O-])c1csc(N)n1	-10	10	4	-4	i	·
CCCCCC(=O)OCc1ccc(C2=CC(=O)CC(C)(C)C2=O)cc1	5	-8	-6	64*	i	56*
Nc1ccccc1SSc1ccccc1N	17	-5	4	-14	i	·
O=C1CC(c2cccc([N+](=O)[O-])c2)c2c(ccc3ccccc23)N1 (stereo not drawn)	2	-23	-1	55*	i	49*
CCN1CCN(Cc2ccc(NC(=O)c3cc(NC(=O)c4cc(-c5ccc(OC)cc5)n[nH]4)cc(OC)c3)cc2C(F)(F)F)CC1	17	-5	13	6	i	·
CN(C)c1cc[n+](CC(=O)c2ccc(Br)cc2)cc1	4	-6	-4	-2	i	·
CCC12CN(C(=O)c3ccc([N+](=O)[O-])cc3)CC(CC)(CN(C(=O)c3ccc([N+](=O)[O-])cc3)C1)C2=O	-6	0	-1	58*	i	38
Cc1ccc(NC(=O)C(C)c2ccc([N+](=O)[O-])cc2)cc1Cl (stereo not drawn)	-4	-29	-7	59*	i	45
O=[N+]([O-])c1ccc(S(=O)(=O)N/N=C/c2ccc3c(c2)OCO3)cc1	-2	13	-4	72*	i	74*
Cc1ccc2cc3cc(C(=O)N4CCCCC4C)oc3nc2c1 (stereo not drawn)	-1	3	3	84*	i	61*
Cc1ccccc1OCC(=O)N/N=C1\CCOc2c(C)cccc21	6	0	-5	-3	i	·
COc1ccc([C@@H]2[C@@H]3C(=O)N(C(C)(C)C)C(=O)[C@@H]3[C@]3(CC(C)C)C(=O)N(c4ccc(C(F)(F)F)cc4)C(=O)N23)cc1	-6	-13	16	67*	i	37
O=C(Nc1nc(-c2ccccc2)c(-c2ccccc2)s1)c1ccc(S(=O)(=O)N2CCCC2)cc1	-10	10	21	67*	i	15
N#CC1(NC(=O)Cn2ncc(Cl)c(Cl)c2=O)CCCCC1	4	15	-1	3	?	·
